Test results published in PubChem BioAssay (NCATS).
Values joined by “and” are separate entries in the source; they are usually repeats but may differ in a detail not shown here. Equal values may be shown once. Records with an inconclusive call do not appear. Where a call stands in place of a potency, no number is given. Active and inactive are the calls of the source. Unless noted, calls come from the whole dose curve; as a rule, active = well fitted curve in the direction sought with a large enough effect; inconclusive = small, poorly fitted or top-dose-only effect, or another doubt; inactive = no such curve, though single readings can be large; an effect the other way counts as inactive or inconclusive.

Tests used:
[1] = biological target: Mitogen-activated protein kinase 10 (Mus musculus) (UniProt Q61831); experiment: JNK3 AlphaScreen Assay (AID 530; active = well fitted curve in either direction with a large enough effect, not every such curve was filed as active;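 note: kinase came from lysate of stimulated human HepG2 cells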; note: potency is the fitted concentration of half-maximal effect)
How it was run: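 qHTS titrations with 15 min compound pre-incubation before adding ATP (10 uM final). Read-out: AlphaScreen of Ser73-phosphorylated biotin-GST-cJun using HepG2 lysate JNK3 activated by IL-1β and TNFα.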

[2] = Cellular Toxicity (caspase-3) Jurkat (AID 655); conditions: Jurkat caspase-3 activation, luminescence; caspase-3 activation: at 92.2 µM (top of the series), DMSO = 0%, tamoxifen = 100%;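 note: cells exposed to compound for 16 h at 37 °C before reading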
How it was run: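 qHTS in human Jurkat T-cell leukemia line: 16 hr compound treatment at 37 °C, caspase-3/7 activity measured by Caspase-Glo luminescence. AC50 derived from Hill equation.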

[3] = Cellular Toxicity (caspase-3) N2a (AID 665);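 note: compound exposure lasted 16 h at 37 °C before readout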
How it was run: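 Caspase-3/7 activation, measured as increased luminescence from aminoluciferin release, is quantified in mouse N2a cells exposed to compounds for 16 h. Values are normalized to DMSO and 10 uM staurosporine, with AC50 derived by Hill modelling.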

[4] = Cellular Toxicity (caspase-3) Renal Proximal Tubule (AID 667);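 note: cells exposed to compound for 16 hours at 37 °C before detection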
How it was run: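 Caspase-Glo 3/7 read-out, rat primary kidney proximal tubule cells. Compound exposure 16 h, 37 °C; detection after 1 h at RT. Activity scaled to DMSO and 10 uM staurosporine.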

[5] = biological target: Cytochrome P450 3A4 (Homo sapiens) (UniProt P08684); experiment: qHTS Assay for Inhibitors and Substrates of Cytochrome P450 3A4 (AID 884); note: nearly all actives have a fitted effect of over 50% in size; note: potency is the fitted concentration of half-maximal effect
Chain of Cytochrome P450 3A4 (Homo sapiens) (P08684 whole entry, looked up): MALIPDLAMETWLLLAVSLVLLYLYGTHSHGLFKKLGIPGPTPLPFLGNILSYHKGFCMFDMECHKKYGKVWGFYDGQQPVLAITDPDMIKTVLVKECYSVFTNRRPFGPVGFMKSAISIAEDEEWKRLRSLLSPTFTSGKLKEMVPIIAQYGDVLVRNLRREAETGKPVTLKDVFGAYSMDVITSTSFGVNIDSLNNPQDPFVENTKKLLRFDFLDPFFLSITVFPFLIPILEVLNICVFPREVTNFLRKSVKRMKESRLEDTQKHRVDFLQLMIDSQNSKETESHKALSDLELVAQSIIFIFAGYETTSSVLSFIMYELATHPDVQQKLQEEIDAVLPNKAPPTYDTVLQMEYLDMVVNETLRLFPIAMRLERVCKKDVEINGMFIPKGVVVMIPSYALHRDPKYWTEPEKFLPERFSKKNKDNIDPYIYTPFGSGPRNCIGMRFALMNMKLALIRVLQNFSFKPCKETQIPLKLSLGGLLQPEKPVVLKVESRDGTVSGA
How it was run: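 Luminescent readout of luciferin produced by CYP3A4 (20 nM) dealkylation of Luciferin-PPXE, 25 uM (its KM). NADPH-driven reaction ran 60 min at RT after 10 min compound preincubation; data scaled to 57 uM ketoconazole as 100% inhibition.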

[6] = MultiTox-Fluor Cytotoxicity Assay - LYMP1-001 - Live Cells (AID 947)
[7] = Cell Viability - LYMP1-003 - Assay at 40 hr (AID 964); note: nearly all actives have a fitted effect of over 60% in size
How it was run: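 Luminescent ATP signal (CellTiter-Glo) served as the viability read-out after 40 hr compound treatment of human lymphoblastoid LYMP1-003 cells at 37 C. Decreases in ATP were fitted with the Hill equation to give AC50.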

[8] = Cell Viability - LYMP2-004 (AID 966);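 note: cells exposed to compound for 24 h; nearly all actives have a fitted effect of over 65% in size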
How it was run: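 qHTS cytotoxicity: human lymphoblastoid line, 24 hr compound treatment, 37 C, complete medium. Viability read as cellular ATP via luciferase luminescence; tetraoctylammonium bromide served as positive control.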

[9] = Cell Viability - LYMP2-017 (AID 972);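 note: cells exposed to compound for 24 hours at 37 °C; nearly all actives have a fitted effect of over 55% in size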
How it was run: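 Cytotoxicity is scored as a concentration-dependent drop in cellular ATP in a human lymphoblastoid line after 24 hr treatment at 37 C. Values are AC50s from Hill-equation modelling.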

[10] = Cell Viability - LYMP2-019 (AID 973);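 note: cells exposed to compound for 24 h at 37 °C; nearly all actives have a fitted effect of over 55% in size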; note: potency is the fitted concentration of half-maximal effect
How it was run: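 Cytotoxicity is scored as a concentration-dependent drop in cellular ATP after cells (2500/well) receive compound for 24 hr at 37 C. Tetraoctylammonium bromide serves as positive control.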

[11] = Cell Viability - LYMP2-007 (AID 979);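 note: cells exposed to compound for 24 h before reading; nearly all actives have a fitted effect of over 60% in size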
How it was run: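 Cells are seeded at 2500 per well and rested 5 hr. Compounds are then added over a concentration series for 24 hr at 37 C. CellTiter-Glo is added for 30 min at room temperature before luminescence reading.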

[12] = Cell Viability - LYMP2-008 (AID 980);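 note: cells exposed to compound for 24 h at 37 °C; nearly all actives have a fitted effect of over 60% in size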
How it was run: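 Cells seeded at 2500/well and rested 5 hr at 37 C; compounds added over a concentration range and incubated 24 hr at 37 C; CellTiter-Glo added, 30 min at room temperature; luminescence read and AC50 fitted with Hill model.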

[13] = Cell Viability - LYMP2-012 (AID 982);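 note: cellular ATP by luciferase luminescence where a drop means cytotoxicity; cells exposed to compound for one day before reading; nearly all actives have a fitted effect of over 55% in size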
[14] = Cell Viability - LYMP2-014 (AID 983);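 note: cells exposed to compound for 24 h at 37 °C; nearly all actives have a fitted effect of over 50% in size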
How it was run: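 Cells are plated at 2500/well and left 5 hr at 37 C. Compounds are added across a concentration range and incubated 24 hr at 37 C in complete medium. CellTiter-Glo is added, and luminescence is read after 30 min at room temperature.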

[15] = Cell Viability - LYMP2-018 (AID 985);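 note: compound exposure lasted 24 hr at 37 °C; nearly all actives have a fitted effect of over 50% in size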
How it was run: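 Seed 2500 lymphoblastoid cells per well, incubate 5 hr at 37 C, add compound and incubate 24 hr at 37 C, add CellTiter-Glo, wait 30 min at room temperature, then read luminescence.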

[16] = Cell Viability - LYMP1-002 - Assay at 40 hr (AID 994); note: nearly all actives have a fitted effect of over 60% in size
How it was run: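 Cells are plated at 2500 per well and rested 5 hr at 37 C. Compounds are added and incubated 40 hr at 37 C. CellTiter-Glo reagent is added for 30 min at room temperature before luminescence is read.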

[17] = qHTS assay for small molecule antagonists of retinoid X receptor alpha signaling (AID 588546); conditions: HEK293T RXRa-UAS-bla, beta-lactamase ratio, antagonist mode; measured here: W530 green channel, cytotoxicity proxy;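 note: cells stimulated with 9-cis-retinoic acid as agonist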
How it was run: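 Beta-lactamase reporter inhibition, read as CCF4 fluorescence ratio (ex 405, em 460/530 nm) after 2 h at RT. HEK293T UAS-bla cells, 2500/well, were stimulated with 9-cis-RA at 500 or 100 nM final alongside test compound for 18 h at 37 C.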

[18] = qHTS assay for cell viability of the p53RE-bla HCT-116 cell line (AID 743292); note: nearly all actives have a fitted effect of over 55% in size
How it was run: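 Viability of compound-treated p53RE-bla HCT-116 cells is taken from ATP-dependent luciferase luminescence. Treatment lasts 16 h at 37 C after a 5 h settling period; detection follows 30 min at room temperature.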

[19] = biological target: Voltage-gated inwardly rectifying potassium channel KCNH2 (Homo sapiens) (UniProt Q12809); experiment: qHTS Assay for Small Molecule Inhibitors of the Human hERG Channel Activity (AID 588834);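 note: top concentration of the series differs between compounds; lower thallium flux fluorescence means stronger hERG block; nearly all actives have a fitted effect of over 50% in size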
Chain of Voltage-gated inwardly rectifying potassium channel KCNH2 (Homo sapiens) (Q12809 whole entry, looked up): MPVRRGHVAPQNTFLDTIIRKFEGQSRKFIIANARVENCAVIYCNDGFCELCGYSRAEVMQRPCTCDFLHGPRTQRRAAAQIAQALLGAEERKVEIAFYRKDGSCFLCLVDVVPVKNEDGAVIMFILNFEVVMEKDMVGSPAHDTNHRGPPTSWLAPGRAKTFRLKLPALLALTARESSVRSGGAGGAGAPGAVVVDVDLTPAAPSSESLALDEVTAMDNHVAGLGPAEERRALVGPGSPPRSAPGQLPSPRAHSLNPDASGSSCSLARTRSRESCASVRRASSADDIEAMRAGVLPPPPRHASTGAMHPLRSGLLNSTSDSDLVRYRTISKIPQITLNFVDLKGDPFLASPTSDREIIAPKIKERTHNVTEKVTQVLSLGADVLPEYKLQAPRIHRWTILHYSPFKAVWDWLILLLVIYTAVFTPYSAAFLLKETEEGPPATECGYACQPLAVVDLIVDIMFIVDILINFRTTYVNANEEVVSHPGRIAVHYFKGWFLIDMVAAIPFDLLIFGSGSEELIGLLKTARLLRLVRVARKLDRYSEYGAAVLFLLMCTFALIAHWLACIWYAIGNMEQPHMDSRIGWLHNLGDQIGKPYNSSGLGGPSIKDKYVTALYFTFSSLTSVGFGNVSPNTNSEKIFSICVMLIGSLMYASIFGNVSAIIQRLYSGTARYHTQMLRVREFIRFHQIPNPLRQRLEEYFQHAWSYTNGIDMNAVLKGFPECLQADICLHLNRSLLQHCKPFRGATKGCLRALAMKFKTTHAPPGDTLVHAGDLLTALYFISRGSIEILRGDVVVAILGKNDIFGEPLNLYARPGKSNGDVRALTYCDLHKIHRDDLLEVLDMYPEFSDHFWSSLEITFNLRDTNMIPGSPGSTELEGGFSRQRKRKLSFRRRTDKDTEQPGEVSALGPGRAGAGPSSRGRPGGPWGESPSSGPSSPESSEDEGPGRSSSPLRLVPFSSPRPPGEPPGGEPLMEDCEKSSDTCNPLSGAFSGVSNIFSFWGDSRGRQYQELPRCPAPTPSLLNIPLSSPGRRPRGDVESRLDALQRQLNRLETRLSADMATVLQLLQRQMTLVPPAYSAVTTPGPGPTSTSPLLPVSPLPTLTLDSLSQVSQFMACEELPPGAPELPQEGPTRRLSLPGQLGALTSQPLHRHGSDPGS
How it was run: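 Homogeneous FluxOR thallium flux assay using hERG-expressing U2OS cells (BacMam). Compound treatment about 10 minutes preceded stimulation; reduced fluorescence taken as channel block.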

[20] = biological target: Tumor necrosis factor (Homo sapiens) (UniProt P01375); experiment: qHTS assay to identify small molecules that stimulate Tumor Necrosis Factor-alpha (TNF-alpha) secretion (AID 651757; active = well fitted curve in the direction sought with a large enough effect in the signal ratio; the % refers to the signal ratio)
Chain of Tumor necrosis factor (Homo sapiens) (P01375 whole entry, looked up): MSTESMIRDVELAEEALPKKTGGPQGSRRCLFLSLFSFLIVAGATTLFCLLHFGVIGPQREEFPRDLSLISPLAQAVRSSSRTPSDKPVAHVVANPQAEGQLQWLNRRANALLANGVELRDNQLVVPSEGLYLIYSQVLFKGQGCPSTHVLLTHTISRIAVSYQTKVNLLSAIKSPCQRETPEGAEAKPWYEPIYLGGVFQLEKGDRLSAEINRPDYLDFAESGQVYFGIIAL
How it was run: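 Human monocytic THP-1 cells are plated, treated with compound and held at 37 C for 17 hrs. Labeled anti-TNF-alpha antibody mixture is then added; after 3 hr at room temperature, TR-FRET signal reports secreted TNF-alpha.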

| Structure (SMILES) | Potency [1] | caspase-3 activation [2] | outcome [3] | outcome [4] | Potency [5] | outcome [6] | Potency [7] | Potency [8] | Potency [9] | Potency [10] | Potency [11] | Potency [12] | Potency [13] | Potency [14] | Potency [15] | Potency [16] | max response [17] | Potency [18] | Potency [19] | outcome [20] |
| --- | --- | --- | --- | --- | --- | --- | --- | --- | --- | --- | --- | --- | --- | --- | --- | --- | --- | --- | --- | --- |
| Cc1ccc2c(c1N)C(=O)c1ccccc1C2=O | 3.98 µM (active) | -9.07% (inactive) | inactive | inactive | 5.01 µM (active) | inactive | inactive | inactive | inactive | inactive | inactive | inactive | inactive | inactive | inactive | inactive | -0.33% and -4.6% | inactive |  |  |
| Cc1cnc[nH]1 | inactive | 1.79% (inactive) | inactive | inactive | inactive | inactive | inactive | inactive | inactive | inactive | inactive | inactive | inactive | inactive | inactive |  | -10.6% | inactive | inactive | inactive |
| CCCCCCCCCCCCCl | inactive | 1.16% (inactive) | inactive | inactive | inactive | inactive | inactive | inactive | inactive | inactive | inactive | inactive | inactive | inactive | inactive | inactive | -8.5% | inactive | inactive | inactive |
| Nc1ccc([N+](=O)[O-])cc1N | inactive | 17.7% (inactive) | inactive | inactive | inactive | inactive |  | inactive | inactive | inactive | inactive | inactive | inactive | inactive | inactive | inactive | 7.14% and -1.85% | inactive | inactive |  |
| Oc1c(Cl)c(Cl)cc(Cl)c1Cl | inactive | 83.2% (active) | inactive | inactive | inactive | inactive | inactive | inactive | inactive | inactive | inactive | inactive | inactive | inactive | inactive | inactive | -8.85% | inactive | inactive | inactive |
| Nc1c(Br)cc([N+](=O)[O-])cc1[N+](=O)[O-] | inactive |  | inactive | inactive |  | inactive | inactive | inactive | inactive | inactive | inactive | inactive | inactive | inactive | inactive | inactive |  | inactive | inactive |  |
| COC(C)(C)C | inactive |  | inactive |  | inactive | inactive | inactive | inactive | inactive | inactive | inactive | inactive | inactive | inactive | inactive | inactive | -12.9% | inactive | inactive | inactive |
| O=[N+]([O-])c1ccccc1CCl |  | -0.153% (inactive) |  | inactive | inactive | inactive | inactive | inactive |  | 63.1 µM (active) |  |  | inactive | inactive |  | inactive | 9.99% | inactive | inactive | inactive |
